Compounds with a hit are over-represented: about 3.1% of the library has one in this group of screens.
TWEAK Fn14 block – inhibitors of TWEAK-Fn14 interaction signaling; TWEAK-stimulated Fn14 reporter cells, luciferase luminescence, 8 h; hit rate 2% among 360,000; inhibition, % at 10 µM; AID 1159606; in the data active means inhibition above about 50%
LGR2 inh – blocks bursicon-induced cAMP signaling via Drosophila LGR2 | inhibition, % at 9.99 µM | HEK293 LGR2, CRE-luciferase, bursicon-stimulated, 4 h | hit rate 0.35% among 380,000;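 active means drop in luminescence signal, shown as inhibition above about 50% in the replicate tests, limit read from the data, passing the limit was not always enough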;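 further: agonist challenge used bursicon conditioned medium at about half maximal strength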
TROY NFkB inh – blocks TROY-dependent signaling in reporter cells; inhibition, % at 10 µM; Q293 LMP1-TROYcd NF-kB luciferase reporter, 4 h; hit rate 0.98% among 360,000; AID 1347056;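 active means compounds whose plate-normalised and pattern-corrected inhibition of the luciferase reporter signal at the single screening dose is 50% or more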
EBV LMP1 NFkB – inhibitors of Epstein-Barr LMP1-induced NF-kappaB reporter; inhibition, % at 12.5 µM; AID 504558; LMP1-induced NF-kappaB luciferase reporter cells, luminescence; hit rate 0.69% among 350,000; in the data active means inhibition above about 41%;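 further: 0% = neutral control wells and 100% = reference inhibitor control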
PAX8 reporter – lowers PAX8-driven luciferase in RMG-I cells | RMG-I TPO-luciferase reporter, SteadyGlo, 24 h | hit rate 1.2% among 360,000 | inhibition, % at 12.6 µM;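 active means mean replicate inhibition at least 60% with every replicate also reaching 60%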;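 further: luciferase light reporting Pax8 driven TPO promoter activity; plate controls were median of neutral control wells for no effect and mitoxantrone controls for full effect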
EWS-Fli block – EWS/Fli transcriptional activity inhibition | hit rate 0.67% among 350,000 | inhibition, % at 12.6 µM | A673 NR0B1-luciferase reporter, viability-normalised;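 active means mean inhibition of at least 50% after viability correction, with every replicate also passing that limit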;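 further: firefly luciferase signal divided by Alamar Blue viability fluorescence both relative to DMSO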
* marks the source's active call; other numbers are inactive results; ? = inconclusive; . = no result given; ! = not active in a repeat.

SMILES	TWEAK Fn14 block	LGR2 inh	TROY NFkB inh	EBV LMP1 NFkB	PAX8 reporter	EWS-Fli block
N#C/C(=C(/O)c1ccc([N+](=O)[O-])o1)c1nc2ccccc2[nH]1	29	12	50*	-3	46	9
CC(C)(C)n1nc(-c2ccc(F)cc2)c2c(N)ncnc21	-83	.	-26	?	.	.
CC1CCc2nc(NC(=O)CSc3nc4ccccc4o3)sc2C1 (stereo unspecified)	93*	.	86*	5	.	.
C[C@@H]1CN([C@H](C)CO)C(=O)Cc2cc(NS(=O)(=O)c3cn(C)cn3)ccc2O[C@@H]1CN(C)C(=O)Nc1ccc2c(c1)OCO2	.	5	.	.	-9	2
CCNC(=O)[C@@H]1[C@@H](CO)[C@@H]2Cn3c(ccc(-c4ccccc4F)c3=O)[C@@H]2N1CC	.	-1	.	.	8	-1
COc1ccc(OCCC(=O)OCC(=O)Nc2ccc(Br)cc2)cc1	-14	-2	16	2	-3	0
O=C(COC(=O)c1ccccc1Cc1ccccc1)Nc1ccc(SC(F)F)cc1	-7	-116	9	-34	31	-142
C[C@H](CO)N1C[C@H](C)[C@H](CN(C)C(=O)NC2CCCCC2)OCCCC[C@H](C)Oc2ccc(NC(=O)Nc3ccc(F)cc3)cc2C1=O	.	41	.	.	65*	-1
COc1cccc(C(=O)Nc2ccc3c(c2)C(=O)N(C)C[C@@H](OC)[C@H](C)CN(CCc2ccccc2)[C@H](C)CO3)c1	.	9	.	.	71*	11
Cc1ccc2[nH]c(=O)c(CN(Cc3ccco3)S(=O)(=O)c3c(C)ccc4nsnc34)cc2c1	23	-6	-5	16	.	0
COc1cc(NS(=O)(=O)c2ccc(C)cc2)c2ncccc2c1	107*	.	28	-6	.	.
O=C(Nc1cc(S(=O)(=O)N2CCCCC2)ccc1Cl)c1ccccc1NS(=O)(=O)c1ccc(F)cc1	65*	47	52*	28	93*	24
CCS(=O)(=O)Nc1ccc2c(c1)C(=O)N(C)C[C@H](OC)[C@@H](C)CN(C(=O)COC)[C@@H](C)CO2	.	13	.	.	-22	-11
CCc1nnc(NC(=O)c2ccc(Cl)c(S(=O)(=O)N3CCc4ccccc43)c2)s1	-9	.	61*	-2	.	.
O=C(Nc1ccccn1)NC1CCCCC1	-6	.	-13	84*	.	.
C[C@@H]1CN([C@@H](C)CO)C(=O)c2cc(NS(=O)(=O)c3ccc(Cl)cc3)ccc2O[C@@H](C)CCCCO[C@@H]1CN(C)Cc1ccc2c(c1)OCO2	.	-22	.	.	71*	13
COc1cccc(-c2ccc3c(c2)[C@H]2[C@H](CCN2S(=O)(=O)c2ccc(F)cc2)[C@H](CO)N3C)c1	.	12	.	.	-15	11
C/C(=N\Nc1ncc(Cl)cc1Cl)c1ccc(N2CCOCC2)cc1	62*	-32	55*	-2	-40	-28
CCSc1nnc(NC(=O)c2nc(S(=O)(=O)Cc3ccc(F)cc3)ncc2Cl)s1	99*	-24	-2	5	7	.
CCCCCCCCCCOC(=O)Cn1c(COc2ccccc2)[n+](C)c2ccccc21	70*	12	43	29	71*	29
FC(F)(F)c1nc2ccccc2n2c(-c3ccc(Cl)cc3Cl)nnc12	-2	.	11	-4	.	.
COc1ccc(S(=O)(=O)N2C[C@@H](O)COC[C@@H]3O[C@H](CC(=O)NCc4ccc(Cl)c(Cl)c4)CC[C@H]32)cc1	.	6	.	.	28	-3
CC(NC(=O)C1CCCC1)c1ccccc1 (stereo unspecified)	-4	-6	11	6	13	4
CNC(=O)/C(C#N)=C/c1cccc(Oc2ccccc2)c1	53*	-39	-80	1	-9	-26
Cc1noc(C)c1S(=O)(=O)Nc1ccc2c(c1)C(=O)N([C@@H](C)CO)C[C@H](C)[C@@H](CN(C)Cc1ccc(C(F)(F)F)cc1)OCCCC[C@H](C)O2	0	3	13	7	71*!	-1
Cc1ccc(S(=O)(=O)N2C[C@@H](O)COC[C@@H]3O[C@@H](CC(=O)NCCN4CCCCC4)CC[C@H]32)cc1	.	-18	.	.	3	-7
COc1cccc(N2C(C(C)=O)=NN(c3ccccc3)C2c2ccc(N3CCOCC3)cc2)c1 (stereo unspecified)	55*	-10	43	-5	-57	.
Nc1cc2ccncc2c2ccccc12	83*	7	57*	56*	-45	38

Screening data as filed in PubChem.
